The record followed here is the supplement of paper PMC3334620.

Over roughly 33,000 sequences, “E-score (-0.5 to 0.5)” has its median near -0.012; the highest 2% begin near 0.29. The entries come from a sample that favours the highest values as a whole.

The target in this test is T1, Ybr033w (UniProt P38073).
T1 sequence: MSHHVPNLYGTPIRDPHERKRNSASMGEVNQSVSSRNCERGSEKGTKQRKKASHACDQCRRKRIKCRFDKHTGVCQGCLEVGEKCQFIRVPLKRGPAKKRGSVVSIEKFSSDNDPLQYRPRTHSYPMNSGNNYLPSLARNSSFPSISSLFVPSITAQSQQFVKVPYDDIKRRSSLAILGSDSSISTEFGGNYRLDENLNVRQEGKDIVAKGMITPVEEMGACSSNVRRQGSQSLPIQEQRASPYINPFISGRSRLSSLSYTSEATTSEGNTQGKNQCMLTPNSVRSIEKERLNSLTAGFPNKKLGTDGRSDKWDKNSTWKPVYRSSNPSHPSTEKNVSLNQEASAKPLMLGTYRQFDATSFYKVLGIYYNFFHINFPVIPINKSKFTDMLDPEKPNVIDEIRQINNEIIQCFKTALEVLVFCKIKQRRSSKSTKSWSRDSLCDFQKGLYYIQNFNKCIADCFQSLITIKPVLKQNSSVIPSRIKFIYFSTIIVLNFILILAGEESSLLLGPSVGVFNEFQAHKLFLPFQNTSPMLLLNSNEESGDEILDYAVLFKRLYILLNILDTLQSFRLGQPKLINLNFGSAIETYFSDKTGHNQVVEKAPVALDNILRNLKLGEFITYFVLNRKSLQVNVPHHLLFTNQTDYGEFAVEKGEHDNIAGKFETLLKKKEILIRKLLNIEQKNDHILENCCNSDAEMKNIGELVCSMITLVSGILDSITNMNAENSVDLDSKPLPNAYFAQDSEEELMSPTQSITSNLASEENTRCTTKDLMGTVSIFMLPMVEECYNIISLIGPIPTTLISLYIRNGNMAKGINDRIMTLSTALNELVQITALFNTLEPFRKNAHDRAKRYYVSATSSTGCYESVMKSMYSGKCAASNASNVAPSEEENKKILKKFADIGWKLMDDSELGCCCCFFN
Put plainly: PBM E-score (8-mer binding enrichment) (E-score (-0.5 to 0.5)); higher = stronger / more preferred TF binding. The note with it: protein concentration: 200 nM; construct: GST-full length. How it is done:
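Universal 'all 10-mer' protein binding microarrays (Agilent AMADID 015681) probed with GST-tagged S. cerevisiae TFs (full-length or DBD) made by in vitro transcription/translation (PURExpress), about 100-200 nM. Bound TF was detected with fluorescent anti-GST. Each ungapped 8-mer (which stands for itself and its reverse complement) is scored by the PBM enrichment score (E-score), a modified Wilcoxon-Mann-Whitney statistic from -0.5 to +0.5, computed with the Universal PBM Analysis Suite. Scale: above 0.35 generally sequence-specific binding.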
For GAAGATAC, the “PBM E-score” value was 0.17.

Consider GAATTGAC, for which the “PBM E-score” value was 0.00537.

Take GGCTCTAC: the “PBM E-score” value was -0.185.

Consider GATCTTCC, for which the “PBM E-score” value stood at 0.33.

Take TAGACGCA: the “PBM E-score” value was found to be -0.0494.

As for AGACAAAT, the “PBM E-score” value was 0.129.

Regarding AGCCCTGG, the “PBM E-score” value amounted to -0.252.

For the sequence GTAATAAA, the “PBM E-score” value was 0.198.

With ACAAATAG, the “PBM E-score” value was 0.167.

For ACAGGTAC, the “PBM E-score” value was -0.0953.

Take ATTGTTTC: the “PBM E-score” value came out at 0.199.

With AACGATGA, the “PBM E-score” value worked out at 0.0671.

In the case of CCTGCTCA, the “PBM E-score” value was found to be -0.156.

Regarding AAATTCCG, the “PBM E-score” value is 0.309.

With AATCAATT, the “PBM E-score” value turned out to be 0.247.

Consider GCGGAACA, for which the “PBM E-score” value was found to be 0.265.

Consider CAAACTGA, for which the “PBM E-score” value was found to be 0.14.

In the case of CAGGCAAC, the “PBM E-score” value amounted to -0.0967.

In the case of ATGAACAT, the “PBM E-score” value turned out to be 0.217.

For the sequence CAATGAAC, the “PBM E-score” value was 0.00305.

Consider CTTATTAA, for which the “PBM E-score” value was determined as 0.17.

Regarding AATAGGGG, the “PBM E-score” value is -0.0543.

In the case of GGCTAGGA, the “PBM E-score” value is -0.106.

For the sequence CACAGTCG, the “PBM E-score” value is -0.125.

As to CGATATTA, the “PBM E-score” value was determined as 0.336.

With ATGCACGA, the “PBM E-score” value came to -0.021.

Turning to AAAATCTG, the “PBM E-score” value was 0.235.

For the sequence AATTTAAT, the “PBM E-score” value was determined as 0.319.

As to ACTACTAA, the “PBM E-score” value was determined as 0.173.

Consider TACGCCCA, for which the “PBM E-score” value worked out at 0.0751.

Take AATTATTG: the “PBM E-score” value was 0.274.

For ATAATAGA, the “PBM E-score” value came to 0.223.

TCCCACGA: the “PBM E-score” value was 0.0793.

Turning to AAGTTATG, the “PBM E-score” value came to 0.206.

Turning to AGCATACG, the “PBM E-score” value was -0.0246.

In the case of ATATTTCC, the “PBM E-score” value was 0.349.

Turning to AGATGAAA, the “PBM E-score” value amounted to 0.0735.

On to ATAGAGCG, for which the “PBM E-score” value turned out to be -0.117.

As to TATGGCAA, the “PBM E-score” value was found to be -0.151.

For the sequence ATTTAATC, the “PBM E-score” value came to 0.352.

In the case of CTATATTA, the “PBM E-score” value was 0.284.

Take ATAATTTA: the “PBM E-score” value was 0.338.

As for ACCAGCAT, the “PBM E-score” value is 0.0255.

Consider AGAGACTA, for which the “PBM E-score” value was -0.0151.

For the sequence CTAAATGC, the “PBM E-score” value turned out to be 0.0943.

In the case of GCTTAACA, the “PBM E-score” value is 0.0687.

On to AGTTAAAA, for which the “PBM E-score” value amounted to 0.298.

With ATAGATTA, the “PBM E-score” value is 0.329.

Turning to TCCCCTAA, the “PBM E-score” value was -0.208.

For ATTACAAT, the “PBM E-score” value came out at 0.0893.

With ACTAATTC, the “PBM E-score” value was 0.221.

Consider AATCTTCA, for which the “PBM E-score” value worked out at 0.318.

Take GATCAATC: the “PBM E-score” value amounted to 0.184.

Consider TGCTATAA, for which the “PBM E-score” value was 0.0493.

Regarding AAAATAGT, the “PBM E-score” value worked out at 0.225.

Regarding AGTGGCTG, the “PBM E-score” value was found to be -0.145.

Regarding ACTAGGGA, the “PBM E-score” value was -0.159.

Turning to ACATTGCG, the “PBM E-score” value worked out at 0.0729.

CAATTAAC: the “PBM E-score” value was 0.224.

Consider AATAGTTC, for which the “PBM E-score” value is 0.294.

For the sequence CGGAGAAG, the “PBM E-score” value is -0.166.

Consider CGGATGAG, for which the “PBM E-score” value was -0.0297.

In the case of AGGAAGAA, the “PBM E-score” value was found to be 0.36.

For the sequence CAACCACA, the “PBM E-score” value amounted to 0.0032.

As for GGGTCCTA, the “PBM E-score” value worked out at -0.279.

ATATATCA: the “PBM E-score” value turned out to be 0.0628.

As for CAGGTGAA, the “PBM E-score” value was 0.0712.

Turning to CATTAAAC, the “PBM E-score” value came out at 0.13.

On to CTTTAAAA, for which the “PBM E-score” value was determined as 0.2.

As for GTTGTCCA, the “PBM E-score” value worked out at 0.00858.

On to AGGTCTTG, for which the “PBM E-score” value is -0.128.

Take ACTAGATC: the “PBM E-score” value was -0.0476.

Regarding TTCGCAAA, the “PBM E-score” value came to 0.225.

Turning to CAGATCGC, the “PBM E-score” value is -0.164.

As for ATGAACAC, the “PBM E-score” value is 0.0659.

As for GAATAAAC, the “PBM E-score” value amounted to 0.142.

As for GAGCCCAC, the “PBM E-score” value is -0.27.

Turning to GGGAAATA, the “PBM E-score” value stood at 0.137.

With CATAACGG, the “PBM E-score” value came out at 0.0155.

Consider AGGAAATA, for which the “PBM E-score” value is 0.298.

CCCAGTTA: the “PBM E-score” value is -0.0098.

In the case of CTTCATTA, the “PBM E-score” value is 0.291.

As to CGACAAAC, the “PBM E-score” value is 0.0224.

Regarding AACAATAT, the “PBM E-score” value was 0.375.

Consider AAATAGTT, for which the “PBM E-score” value came to 0.227.

With GGATCAAC, the “PBM E-score” value worked out at 0.369.

For the sequence TCACTACA, the “PBM E-score” value stood at 0.243.

In the case of TTCCGGAA, the “PBM E-score” value worked out at 0.316.

As to AATATTTA, the “PBM E-score” value was determined as 0.318.

Consider TGGATTAA, for which the “PBM E-score” value was found to be 0.38.

Turning to ACGGATAT, the “PBM E-score” value was found to be 0.192.

In the case of ATTTCCTC, the “PBM E-score” value is 0.176.

Take CACTTGTC: the “PBM E-score” value was -0.0719.

As for GATCTAGA, the “PBM E-score” value was found to be 0.0239.

GAAAATAA: the “PBM E-score” value was 0.304.

Consider ATGTGTTA, for which the “PBM E-score” value was determined as 0.163.

In the case of AGGGATCA, the “PBM E-score” value was 0.169.

With ATTCTAGC, the “PBM E-score” value was 0.0909.

Turning to ATGTTCAG, the “PBM E-score” value is -0.137.

For the sequence ATTCACAA, the “PBM E-score” value amounted to 0.294.

As for ATTAATTG, the “PBM E-score” value amounted to 0.268.

ATTGAATC: the “PBM E-score” value worked out at 0.0535.

Turning to AATTTAGG, the “PBM E-score” value stood at 0.229.

For the sequence GAATAACA, the “PBM E-score” value was determined as 0.367.

Turning to AAATATAT, the “PBM E-score” value was 0.339.

On to TAATATCA, for which the “PBM E-score” value came out at 0.319.

For AATATATT, the “PBM E-score” value worked out at 0.411.

On to AGTTCTAC, for which the “PBM E-score” value is 0.0539.

Turning to CTCATCCC, the “PBM E-score” value was -0.189.

TTAAACAA: the “PBM E-score” value amounted to 0.226.

Regarding CATTAAAG, the “PBM E-score” value stood at 0.147.
